Source: PubChem
Compounds with a hit are over-represented: about 0.34% of the library has one in this group of screens.
Vif-APOBEC3F blk – blocks the Vif interaction with APOBEC3F; HeLa A3F-eYFP + Vif (tagged APOBEC3F with the HIV-1 protein that degrades it), YFP fluorescence increase; AID 602313; Potency, µM (series often up to 46.1 µM); 390,000 compounds, 0.2% hits; note: nearly all actives have a fitted effect of over 65% in size
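Fluorescence increase (Ex 488/Em 500-530) after overnight compound treatment at 37 deg C flags inhibition of Vif-driven A3F-eYFP loss in stable HeLa A3F-eYFP/Vif cells seeded overnight beforehand.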
Vif-A3G inh – inhibitors of Vif-APOBEC3G interaction | Q9HC16 | Potency, µM (titrated, usually from 46.1 µM), usual class: inhibitors | HeLa A3G-eYFP + Vif (tagged APOBEC3G with the HIV-1 protein that degrades it), YFP fluorescence, overnight | 410,000 compounds, 0.076% hits; note: nearly all actives have a fitted effect of over 60% in size
Target sequence (Q9HC16 whole entry, looked up): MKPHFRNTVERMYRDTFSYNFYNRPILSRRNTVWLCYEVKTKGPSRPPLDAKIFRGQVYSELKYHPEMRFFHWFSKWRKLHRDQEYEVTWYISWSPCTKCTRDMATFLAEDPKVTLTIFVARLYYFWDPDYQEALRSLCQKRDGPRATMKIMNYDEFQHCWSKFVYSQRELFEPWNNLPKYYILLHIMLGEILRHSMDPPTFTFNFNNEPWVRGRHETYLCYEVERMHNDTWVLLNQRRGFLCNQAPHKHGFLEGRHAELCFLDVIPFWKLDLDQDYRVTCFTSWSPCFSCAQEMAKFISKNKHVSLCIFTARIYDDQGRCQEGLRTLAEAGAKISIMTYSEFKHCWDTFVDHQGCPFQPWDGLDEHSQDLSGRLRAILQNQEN
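HeLa cells stably expressing Vif and C-terminally eYFP-tagged A3G, seeded overnight at 37 deg C, then exposed to compound by pintool overnight at 37 deg C. Rise in yellow fluorescence (Ex 488/Em 500-530, Acumen) marks blocked Vif-driven A3G degradation.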
Epigenetic reg – epigenetic control regulation, reporter derepression. AID 1865. murine LDR cells, GFP reporter derepression, 30 h. Potency, µM (doses to about 53.9 µM), most hits filed as activators. 280,000 compounds, 0.2% hits; note: nearly all actives have a fitted effect of over 60% in size
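Reporter derepression read as number of fluorescent GFP-positive objects, 20-120 um in size, counted by laser-scanning cytometer. Mouse LDR line with an epigenetically silenced CMV-GFP locus; compound incubation 30 h, 37 C.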
Numbers stand for hits; n = inactive; u = inconclusive; x = not tested or not shown; ! = not confirmed by another sample. Calls come from the whole dose curve; as a rule, active = well fitted curve in the direction sought with a large enough effect; inconclusive = small, poorly fitted or top-dose-only effect, or another doubt; inactive = no such curve, though single readings can be large; an effect the other way counts as inactive or inconclusive.

SMILES	Vif-APOBEC3F blk	Vif-A3G inh	Epigenetic reg
O=C1S/C(=C\c2ccc(N3CCOCC3)o2)C(=O)N1Cc1ccc(F)cc1	u	u	3.5µM
C=Nc1ccc(/C=C/c2ccnc3ccccc23)cc1	x	n	x
O=C(Cn1c2ccccc2c(=O)c2ccccc21)N/N=C/c1ccc(N2CCCC2)c([N+](=O)[O-])c1	u	n	n
COC1=C/C(=C/c2c(N)n3cc(C)sc3nc2=O)C=CC1=O	n	n	n
CCCCCCc1ccc(C(=O)CCN(C)C)cc1	x	n	x
O/N=C(/CBr)c1ccc2ccccc2c1	x	n	x
Cc1ccccc1NC(=O)c1ccccc1OCC(=O)Nc1ccc(Br)cc1	x	n	x
N=c1n(CC(=O)c2ccc([N+](=O)[O-])cc2)c2ccccc2n1Cc1ccc(Cl)cc1	u	n	16µM
CCc1ccc2oc(C(=O)NCC(c3ccc(Cl)cc3)N3CCOCC3)c(C)c2c1 (centres undefined)	n	n	n
Oc1ccc(CN2CCc3ccccc3C2)c2cccnc12	n	n	3.5µM
c1ccc2[nH]c(NN=C3CCCCCC3)nc2c1	22µM	n	u
O=C1N/C(=C/c2ccc(N3CCCC3)cc2)C(=O)N1c1ccccc1	u	n	15.8µM
CCN(CC)c1ccc(/C=C2\C=Cc3ccccc32)cc1	x	n	x
COc1ccc(NC(=O)c2ccccc2OCC(=O)Nc2ccc(Br)cc2)cc1	x	n	x
CCOC(=O)C(C)Sc1nnc2cc(C)c3ccccc3n12 (centres undefined)	n	n	n
CCOC(=O)c1c(-c2ccc(OC)cc2)csc1/N=C/C1=C(O)CCCC1=O	22µM	22µM	u
N=c1n(CC(=O)c2ccc([N+](=O)[O-])cc2)c2ccccc2n1Cc1ccccc1	13µM	u	22µM
O=C1c2ccccc2[C@@H]2CC(O)C(O)CCN12 (some centres undefined)	n	n	x
CN1CCc2c(sc3c2C(=O)NC(c2ccc(-c4ccc(Cl)cc4)o2)N3)C1 (centres undefined)	28µM	u	u
CCCN(CCC)CC(O)Cn1cc(/C=C/C(=O)c2ccccc2)c2ccccc21 (centres undefined)	n	n	n
Cc1ccc2nc(/C(C#N)=C/c3cccc(Br)c3)[nH]c2c1	u	n	u
CC1(C)C(OC(=O)CCC(=O)O)CC[C@]2(C)C1CC[C@@]1(C)C2C(=O)C=C2[C@@H]3C[C@@](C)(C(=O)O)CC[C@]3(C)CCC21C (some centres undefined)	x	x	n
CN1C(=O)/C(=C/c2coc3ccc(O)cc3c2=O)SC1=S	n	n	n
CSc1nsc2nc(=O)c(/C=C3\C(C)=Nc4ccc(C)cc43)c(N)n12	u	u	n
C=CCN1C(=O)/C(=C2/Sc3ccc(OC)cc3N2C)SC1=Nc1cccc(O)c1	11µM	11µM	10µM
SMILES	Vif-APOBEC3F blk	Vif-A3G inh	Epigenetic reg
CCNC(=O)c1c(NC(=O)c2nc(SC)ncc2Cl)sc2c1CCCC2	x	n	x
N#CC(C#N)=C1C=C2C=C(N3CCOCC3)CCC2CC1 (centres undefined)	11.2µM	n	10µM
CC1=C/C(=C\C=C(C#N)C#N)N(C)c2ccccc21	u	1.78µM	u
Cc1cc(/C=C/c2nc3ccccc3s2)ccc1N(C)C	x	n	x
Cc1ccc(C2=NN(S(C)(=O)=O)C(c3cccs3)C2)cc1 (centres undefined)	n	n	n
Cc1cc(N/N=C/c2ccc([N+](=O)[O-])o2)nc2ccccc12	u	11.2µM	6.31µM
COc1ccc(C(=O)c2sc3nc(-c4ccc(OC)cc4)ccc3c2N)cc1	u	n	n
CN(C)c1ccc(CNC(=O)c2sc3ncccc3c2-n2cccc2)cc1	n	n	n
COc1ccc(C(=O)C[n+]2cc(Br)cc(Br)c2)cc1	x	n	x
O=[N+]([O-])/C(=C\Nc1ccccc1Cl)S(=O)(=O)c1ccccc1	x	x	n
COc1ccc(C(=O)c2sc3nc(-c4ccc(C)cc4)cc(C(F)(F)F)c3c2N)cc1	1.26µM	8.91µM	1µM
O=C(Oc1ccc2ccccc2c1)c1ccco1	n	n	n
N#C/C(=C\c1ccc(-c2ccc(Cl)c(C(=O)O)c2)o1)c1nc2ccccc2[nH]1	u	u	n
c1cn2c(NC3CCCCC3)c(-c3ccc(SC4CCCCC4)cc3)nc2cn1	n	n	x
COc1ccc(-c2cc(-c3cccs3)nc3sc(C#N)c(N)c23)cc1	11.2µM	u	n
CC(C)(C)n1ncc2c(=O)n(Cc3ccc(C#N)cc3F)cnc21	x	n	x
CCN(CC)C(=O)CSc1nc(-c2cccs2)cc(-c2cccs2)c1C#N	x	n	35µM
CCCn1nc(-c2ccccc2)c2nc3ccccc3nc21	u	n	n
C=C(c1ccc2ccccc2n1)c1cccs1	x	n	x
CC(=O)/C(N=Nc1ccc(C(=O)O)cc1[N+](=O)[O-])=C(\C)O	n	n	n
O=C1C(Cl)=C(NCCc2ccccc2)C(=O)c2ccccc21	8.91µM	12.6µM	x
CCCN[C@@H](C)C(=O)Nc1c(C)csc1C(=O)OC	x	x	n
O=C(NC1CCCCC1)NC1CCCCC1	x	x	n
O=C(NCCCNc1ccc(C(F)(F)F)cc1[N+](=O)[O-])c1ccc(F)cc1	u	n	18µM
CC[n+]1c(C=C2C=C(C)OC(C)=C2)sc2ccccc21	u	5.6µM	7.9µM
SMILES	Vif-APOBEC3F blk	Vif-A3G inh	Epigenetic reg
Cc1ccc(-c2csc(N3CCC[C@@H]3C(=O)NCCn3c(C(F)(F)F)nc4ccccc43)n2)cc1	n	n	x
Cc1ccc(N=C2NC(=O)/C(=C/c3cccn3C)S2)cc1	u	5µM	n
CN(C)c1ccc(/C=C/c2nc3ccccc3c(=O)n2CCO)cc1	13µM	11µM	x
C#CCOC(=O)NC(/C=C/CCCC)c1ccccc1 (centres undefined)	x	x	n
O=Cc1ccc(/C=C2\C=Cc3ccccc32)cc1	x	n	x
C1=Cc2ccccc2/C1=C/c1ccc2c(c1)OCO2	x	n	x
Cc1ccc(C(=O)NCCn2c(N)c(C#N)c3nc4ccccc4nc32)cc1	22.4µM	u	u
CCN1/C(=C/C=C2/SC(=Nc3cccc4ncccc34)N(C)C2=O)Sc2ccccc21	3.55µM	n	x
CNc1ccc(C=O)cc1Cl	x	n	x
O=C(C[n+]1c(Cl)cc(Cl)c2ccccc21)c1ccccc1	x	n	x
CN1/C(=C/c2cccc[n+]2CCO)Sc2ccccc21	n	n	x
OC(C1=C/C(=C\c2ccncc2)c2ccccc21)c1ccncc1 (centres undefined)	x	n	x
O=C(COC(=O)C12CC3CC(CC(Br)(C3)C1)C2)NCc1ccco1	x	n	x
CCN(CC)CCCNC(=O)c1ccc2c(c1)N(Cc1c(F)cccc1Cl)C(=O)c1ccccc1S2	n	n	n
O=S1(=O)CCOC[C@H](c2ccccc2)N1Cc1ccc(Cl)cc1Cl	x	n	x
CCN(CC)C(=O)CSc1nc(N)c(C#N)c(-c2cccs2)c1C#N	n	n	n
CC(=O)Nc1ccc(S(=O)(=O)Nc2cccn(Cc3ccc(C)cc3)c2=O)cc1	n	n	n
C[N+]1(CC(=O)c2ccc(Cl)cc2)CCOCC1	x	n	x
